# Measurements published in PubChem BioAssay (NCATS).
# The source made the active and inactive calls. Entries that show only a call come without a potency. The call rests on the fitted dose curve; in most records, active means well fitted activation curve with a large enough effect; inconclusive means small, poorly fitted or top-dose-only effect; inactive means flat fitted curve, though single readings scatter.
# Experiment: Cellular Toxicity (caspase-3) SHSY5Y (AID 657)
# Conditions: SH-SY5Y caspase-3 activation; series mostly up to 91.7 µM
# Excerpt: NIH Chemical Genomics Center [NCGC]
# NIH Molecular Libraries Screening Centers Network [MLSCN]
# National Institutes of Environmental Health Sciences [NIEHS]
# National Toxicology Program [NTP]
# We have developed a 1536-well cell-based assay for quantitative high throughput screening (qHTS) against a number of cell lines to determine in vitro caspase 3/7 activity of small molecules. This particular assay uses the SH-SY5Y cell line which is derived from human neuroblastoma.
# NCGC Assay Protocol Summary:
# The Caspase-Glo 3/7 assay (Promega) is a homogeneous method to measure caspase-3 and caspase-7 activities in cultured cells. The quantitation of caspase 3/7 activity is based on the cleavage of a peptide-aminoluciferin substrate. After caspase cleaves the substrate the free aminoluciferin is liberated and serves as the substrate of luciferase, which generates the light. The luminescent signal is proportional to the amount of caspase 3/7 activity present.
# Using the Caspase-Glo 3/7 assay, the amount of caspase 3/7 activity was measured in the SH-SY5Y cell line with complete culture medium following compound treatment for 16 hours. The assay was performed in opaque white 1536-well plates. In the screen, staurosporine and doxorubicin were used as positive controls. Library compounds were measured for their ability to cause the activation of caspase 3/7 in the cell line, as reflected by an increase in luminescence signal, in a concentration-dependent manner. Data were normalized to the controls for basal activity (DMSO only) and 100% stimulation (10 uM staurosporine). AC50 values were determined from concentration-response data modeled with the standard Hill equation.
# qHTS protocol for caspase 3/7 assay in SH-SY5Y cells
# [Step] [Parameter] [Value] [Description]
# 1. Reagent; 5 uL; 1500 SH-SY5Y cells/well
# 2. Time; 5 hr; 37 °C incubation
# 4. Controls; 23 nL; doxorubicin 7 pM to 100 uM & staurosporine 1.4 pM to 20 uM
# 5. Time; 16 hr; 37 °C incubation
# 6. Reagent; 5 uL; Caspase-Glo 3/7 reagent
# 7. Time; 1 hr; Room Temperature
# 8. Detection; Luminescence; Viewlux plate reader
# Keywords: caspase 3/7, apoptosis, SH-SY5Y cell line, luminescence, NTPHTS, NTPHTS_NCGC, NIEHS, EPA, DSSTox, MLSMR, MLSCN, NIH Roadmap, qHTS, NCGC
# Potency means the concentration at half of the fitted maximal effect.
row,SMILES,Potency
1,O=c1ccc2ccccc2o1,inactive
2,O=C(O)CCCCC(=O)O,inactive
3,CN(C)/N=N/c1nc[nH]c1C(N)=O,inactive
4,O=C1OC(c2ccc(O)cc2)(c2ccc(O)cc2)c2ccccc21,inactive
5,C=CCc1ccc(O)c(OC)c1,inactive
6,Oc1c(I)cc(Cl)c2cccnc12,inactive
7,C=C(CC)C(=O)c1ccc(OCC(=O)O)c(Cl)c1Cl,inactive
8,Oc1ccc(O)cc1,inactive
9,Oc1ccc(Cl)cc1Sc1cc(Cl)ccc1O,inactive
10,COC1=CC(=O)C[C@@H](C)[C@]12Oc1c(Cl)c(OC)cc(OC)c1C2=O,inactive
11,C[C@]12CC[C@@H]3c4ccc(O)cc4CC[C@H]3[C@@H]1CC[C@@H]2O,inactive
12,CC/C(=C(/CC)c1ccc(O)cc1)c1ccc(O)cc1,inactive
13,NC(=NCCCCCCN=C(N)/N=C(\N)Nc1ccc(Cl)cc1)/N=C(\N)Nc1ccc(Cl)cc1,inactive
14,Oc1c(Cl)cc(Cl)cc1Sc1cc(Cl)cc(Cl)c1O,inactive
15,COc1cccc2c1C(=O)c1c(O)c3c(c(O)c1C2=O)C[C@@](O)(C(=O)CO)C[C@@H]3O[C@H]1C[C@H](N)[C@H](O)[C@H](C)O1,15.8 nM (active)
16,CCCCCCc1ccc(O)cc1O,inactive
17,CC(C)(C)CC(C)(C)c1ccc(OCCOCC[N+](C)(C)Cc2ccccc2)cc1,inactive
18,CC(=O)O[C@]1(C(C)=O)CC[C@H]2[C@@H]3C[C@H](C)C4=CC(=O)CC[C@]4(C)[C@H]3CC[C@@]21C,inactive
19,Nc1ccc(C(=O)O)cc1,inactive
20,CC(=O)Oc1ccc(C(c2ccc(OC(C)=O)cc2)c2ccccn2)cc1,inactive
21,CC(O)C(=O)O (stereo unspecified),inactive
